# Data: PubChem BioAssay AID430 (Sanford-Burnham Center for Chemical Genomics, 2006)
# In all, about 63,000 compounds went through this assay and about 1,100 (1.7%) were called active. Cut-off read from the data, not from the text of the source: active = cytotoxicity above about 50%; inactive = the rest. Only a selection was taken, and actives are over-represented in it overall. Results with a measured potency or affinity are listed apart.
# Experiment: cytotoxicity in HPDE-C7 cells, cell-based, fluorescence, HTS (AID 430);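 note: cells exposed to compound for 48 hours before viability readout; 0% = vehicle and 100% = reference cytotoxic drug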
# Conditions: HPDE-C7 pancreatic duct cells viability, at 10 µM, active compounds read high
row,Structure (SMILES),cytotoxicity
1,CCNC(=O)c1cc2c(=O)n3cccc(C)c3nc2n(CCc2ccccc2)c1=N,61.3% (active)
2,COc1ccc(-c2cc(C(=O)Nc3cc(C)n(Cc4ccc(Cl)cc4)n3)no2)cc1OC,6.9% (inactive)
3,Cc1cc(N2C(=O)C(=O)/C(=C(/O)c3ccc(F)cc3)C2c2cccc(Br)c2)no1 (stereo unspecified),71.5% (active)
4,CCOC(=O)c1[nH]c(C)c(C(=O)Nc2ccc(C)cc2C)c1C,51.9% (active)
5,COc1ccc(S(=O)(=O)N(CC(N)=O)C2CCCCC2)cc1Cl,-13.6% (inactive)
6,Cc1cc(C)n2nc(SCC#N)nc2n1,1.5% (inactive)
7,CCCc1nc(NCc2ccco2)c(C#N)c2c1COC(C)(C)C2,-13.3% (inactive)
8,CCOC(=O)c1sc(NC(=O)CSc2n[nH]c(-c3ccccc3)n2)c(C#N)c1C,4.4% (inactive)
9,Oc1c(CN2CCN(c3ccccn3)CC2)cc(Cl)c2cccnc12,27.5% (inactive)
10,O=C(c1cnn2c(C(F)(F)F)cc(-c3ccco3)nc12)N1CCCc2ccccc21,4.7% (inactive)
11,O=C(C1CCN(c2nnc(-n3cccc3)s2)CC1)N1CCN(Cc2ccc3c(c2)OCO3)CC1,-3.5% (inactive)
12,Cc1cc(C)c2nc(N)sc2c1,3.8% (inactive)
13,CC[C@@H](C)[C@H](NC(=O)OC(C)(C)C)c1nnc(S(=O)(=O)Cc2cc(C)ccc2C)o1,58.1% (active)
14,COc1ccccc1NC(=O)C1=C(C)Nc2ncnn2C1c1cccs1 (stereo unspecified),3.3% (inactive)
15,Cc1ccc(O)c(CC(C)C)n1,-4.7% (inactive)
16,CCOC(=O)c1[nH]c2ccc(OCC)cc2c1NC(=O)CN1CCN(c2ccccn2)CC1,8.8% (inactive)
17,N#CCSc1nc2cc(C(=O)N3CCCC3)ccc2c(=O)n1Cc1ccccc1,-0.6% (inactive)
18,COc1cccc(CNC(=O)Cn2c(=O)oc3ccccc32)c1OC,-4.3% (inactive)
19,CC1(C)CC(=O)c2sc(NC(=O)CN3C(=O)CCC3=O)nc2C1,-5.4% (inactive)
20,CCCCCC(=O)Nc1ccc(Cl)cn1,-14.3% (inactive)
21,O=C(c1ccco1)N1CCN(C(=O)c2ccccc2OC(=O)C23CC4CC(CC(C4)C2)C3)CC1,-9.7% (inactive)

row,Structure (SMILES),cytotoxicity
1,O=C(CN1CCN(CCOCCO)CC1)N1c2ccccc2Sc2ccc(Cl)cc21,-24.7% (inactive)
2,CSc1nc2ccc(S(=O)(=O)NC3CCCCC3)cc2s1,6.9% (inactive)
3,Cc1cccc2cc3c(N)c(C(=O)N4CCOCC4)sc3nc12,67.6% (active)
4,CCOC(=O)N1CCN(C(=O)CSc2nnc(COc3ccc(Cl)cc3)o2)CC1,-20.5% (inactive)
5,COc1ccc2c(c1)sc1nc(-c3ccccc3)cn12,53.2% (active)
6,O=C(Nc1ccc(N2CCOCC2)c(Cl)c1)c1ncn[nH]1,-2.8% (inactive)
7,Cc1cccc(-c2nnc(-c3ccc(N)cc3)o2)c1,-2% (inactive)
8,Cc1ccc(NC(=O)CC(O)(C(F)(F)F)C(F)(F)F)c(Br)c1,-3.8% (inactive)
9,CCN1CCN(CCCNC(=O)c2cc3sccc3n2CC)CC1,3.8% (inactive)
10,Cc1oc2ccc(OC(=O)N3CCOCC3)cc2c1C(=O)OC(C)C,-25.5% (inactive)
11,COc1ccc(CNC(=O)c2cnc3scc(C)n3c2=O)cc1,-6.4% (inactive)
12,CC(=O)c1cc2c(cc1NS(=O)(=O)c1ccc3c(c1)OCCO3)OCO2,36.4% (inactive)
13,CC(=O)OCC1OC(n2ccc(=O)[nH]c2=O)C(O)C1O (stereo unspecified),-11.3% (inactive)
14,COc1ccccc1C(=O)OCC(=O)Nc1ccc(OC(F)F)cc1,5.1% (inactive)
15,CCOC(=O)c1ccccc1NC(=O)c1ccccc1SC,25.3% (inactive)
16,CCC(C)Oc1cccc(C(=O)Nc2ccccc2N2CCOCC2)c1 (stereo unspecified),1.7% (inactive)
17,CCOC(=O)c1ccc(NC(=O)CCc2nc(-c3ccccc3)no2)cc1,-1.1% (inactive)
18,COc1ccc(-c2nnc3sc(-c4cccs4)nn23)cc1OC,20.2% (inactive)
19,Cc1ccc2[nH]c(=O)c(CN(Cc3ccccc3)Cc3nnnn3C3CCCC3)cc2c1,39.3% (inactive)
20,c1ccc(CSc2nnc3c(n2)OC(c2ccco2)Nc2ccccc2-3)cc1 (stereo unspecified),-3.6% (inactive)
21,COc1cccc(-c2nnc(NC(=O)c3ccc(S(=O)(=O)N4CCOCC4)cc3)o2)c1,13.7% (inactive)

row,Structure (SMILES),cytotoxicity
1,COc1ccc(N2CCN(C(=O)c3ccc(-n4nc(C)cc4C)cc3)CC2)cc1,-4.7% (inactive)
2,Cc1ccsc1C1NC(=O)c2ccccc2N1 (stereo unspecified),-19.5% (inactive)
3,COc1ccc(OC)c(C2CC(=O)c3c([nH]c(C(=O)OCC4CCCO4)c3C)C2)c1 (stereo unspecified),8.2% (inactive)
4,COc1ccc(-c2nnc(-c3ccc(N)cc3)o2)cc1,2.5% (inactive)
5,O=C(CCCC(=O)N(CC(=O)NC1CCCC1)C1CCCC1)Nc1ccccn1,-20.8% (inactive)
6,Cc1cccc(N2CCN(C(=O)c3ccncc3)CC2)c1C,34.4% (inactive)
7,Cc1c(C(=O)NCCc2ccccc2)oc2ccc(S(=O)(=O)N3CCOCC3)cc12,-7.6% (inactive)
8,COCCN1Cc2cccc(C(=O)NCc3ccc4c(c3)OCO4)c2C1=O,-2.7% (inactive)
9,C=CCn1c(=O)c(C(=O)Nc2ccccc2O)c(O)c2ccccc21,-18% (inactive)
10,COC(=O)Cc1cc(=O)n(-c2nc3ccccc3s2)[nH]1,74.2% (active)
11,CCC1Oc2ccccc2N(CC(=O)NCCC2=CCCCC2)C1=O (stereo unspecified),0.8% (inactive)
12,Cc1ccccc1-n1c(SC/C(O)=C(\C#N)c2nc3ccccc3[nH]2)nnc1-c1ccncc1,-17.8% (inactive)
13,CCn1c2ccccc2c2cc(NC(=O)CSc3nnc(-c4ccccc4OC)n3N)ccc21,57.2% (active)
14,OC1(c2cccc(C(F)(F)F)c2)CCN(c2ncnc3c2[nH]c2ccccc23)CC1,123% (active)
15,CCOC(=O)N1CCN(CC(=O)Nc2c(C(=O)OC)[nH]c3cccc(Cl)c23)CC1,-17.3% (inactive)
16,Cc1csc2ncc(C(=O)Nc3ccccc3F)c(=O)n12,51.2% (active)
17,O=C(CCS(=O)(=O)c1cccc2nsnc12)N1CCN(C(=O)c2ccco2)CC1,-15.9% (inactive)
18,O=S(=O)(NCCOc1ccc(F)cc1)c1ccc2c(c1)OCCO2,-5.3% (inactive)
19,O=C(CN(Cc1ccco1)C(=O)CNS(=O)(=O)c1ccccc1)NCc1ccc(F)cc1,-1.3% (inactive)
